How the values were obtained:
[1] = biological target: Fibroblast growth factor receptor 4 (Homo sapiens) (UniProt P22455); conditions: at 1 µM;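 further: reported figure is the averaged percent inhibition of FGFR4, from the GSK PKIS kinase screening panel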
[2] = biological target: Tyrosine-protein kinase Fgr (Homo sapiens) (UniProt P09769); conditions: at 0.1 µM
[3] = biological target: Tyrosine-protein kinase Fgr (Homo sapiens) (UniProt P09769); conditions: at 1 µM
[4] = biological target: Vascular endothelial growth factor receptor 1 (Homo sapiens) (UniProt P17948); conditions: at 0.1 µM
Chain of Vascular endothelial growth factor receptor 1 (Homo sapiens) (P17948 whole entry): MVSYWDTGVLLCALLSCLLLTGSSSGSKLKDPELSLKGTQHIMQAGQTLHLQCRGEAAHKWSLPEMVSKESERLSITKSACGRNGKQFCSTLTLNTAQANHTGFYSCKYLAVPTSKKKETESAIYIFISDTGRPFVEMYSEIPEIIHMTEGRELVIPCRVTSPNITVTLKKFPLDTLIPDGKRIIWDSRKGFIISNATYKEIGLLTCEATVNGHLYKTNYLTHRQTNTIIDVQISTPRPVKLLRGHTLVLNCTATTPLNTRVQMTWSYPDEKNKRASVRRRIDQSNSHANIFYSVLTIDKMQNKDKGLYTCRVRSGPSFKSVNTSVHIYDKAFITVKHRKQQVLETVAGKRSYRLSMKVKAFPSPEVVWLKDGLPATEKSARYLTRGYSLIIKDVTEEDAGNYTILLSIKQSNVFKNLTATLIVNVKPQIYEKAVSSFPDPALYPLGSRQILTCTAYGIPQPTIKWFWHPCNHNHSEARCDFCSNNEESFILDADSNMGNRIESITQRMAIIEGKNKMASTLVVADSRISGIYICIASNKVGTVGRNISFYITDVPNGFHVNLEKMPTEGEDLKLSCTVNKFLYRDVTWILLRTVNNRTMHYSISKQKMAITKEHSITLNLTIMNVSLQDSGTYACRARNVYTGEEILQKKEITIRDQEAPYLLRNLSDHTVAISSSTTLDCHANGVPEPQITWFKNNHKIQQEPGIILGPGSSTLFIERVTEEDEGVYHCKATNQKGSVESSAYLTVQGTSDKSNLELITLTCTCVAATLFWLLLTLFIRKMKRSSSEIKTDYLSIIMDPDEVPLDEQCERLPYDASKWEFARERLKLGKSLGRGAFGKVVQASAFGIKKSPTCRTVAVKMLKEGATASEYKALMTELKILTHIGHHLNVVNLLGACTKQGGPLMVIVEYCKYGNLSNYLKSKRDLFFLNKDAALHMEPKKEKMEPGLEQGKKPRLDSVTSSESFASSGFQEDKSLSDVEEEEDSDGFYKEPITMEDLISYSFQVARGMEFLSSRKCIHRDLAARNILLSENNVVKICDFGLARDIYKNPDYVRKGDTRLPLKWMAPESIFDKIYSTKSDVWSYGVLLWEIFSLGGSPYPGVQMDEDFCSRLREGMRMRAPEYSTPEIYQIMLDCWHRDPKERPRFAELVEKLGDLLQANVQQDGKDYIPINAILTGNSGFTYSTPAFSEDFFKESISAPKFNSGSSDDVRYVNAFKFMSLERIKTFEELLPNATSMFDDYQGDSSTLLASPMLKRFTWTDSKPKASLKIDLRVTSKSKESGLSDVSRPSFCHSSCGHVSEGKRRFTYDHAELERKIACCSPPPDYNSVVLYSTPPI

[5] = biological target: Vascular endothelial growth factor receptor 1 (Homo sapiens) (UniProt P17948); conditions: at 1 µM
[6] = biological target: Receptor-type tyrosine-protein kinase FLT3 (Homo sapiens) (UniProt P36888); conditions: at 0.1 µM
[7] = biological target: Receptor-type tyrosine-protein kinase FLT3 (Homo sapiens) (UniProt P36888); conditions: at 1 µM
[8] = tested on: T1, Receptor-type tyrosine-protein kinase FLT3 (Homo sapiens), P36888 [D835Y]; conditions: at 0.1 µM
T1 sequence (whole entry): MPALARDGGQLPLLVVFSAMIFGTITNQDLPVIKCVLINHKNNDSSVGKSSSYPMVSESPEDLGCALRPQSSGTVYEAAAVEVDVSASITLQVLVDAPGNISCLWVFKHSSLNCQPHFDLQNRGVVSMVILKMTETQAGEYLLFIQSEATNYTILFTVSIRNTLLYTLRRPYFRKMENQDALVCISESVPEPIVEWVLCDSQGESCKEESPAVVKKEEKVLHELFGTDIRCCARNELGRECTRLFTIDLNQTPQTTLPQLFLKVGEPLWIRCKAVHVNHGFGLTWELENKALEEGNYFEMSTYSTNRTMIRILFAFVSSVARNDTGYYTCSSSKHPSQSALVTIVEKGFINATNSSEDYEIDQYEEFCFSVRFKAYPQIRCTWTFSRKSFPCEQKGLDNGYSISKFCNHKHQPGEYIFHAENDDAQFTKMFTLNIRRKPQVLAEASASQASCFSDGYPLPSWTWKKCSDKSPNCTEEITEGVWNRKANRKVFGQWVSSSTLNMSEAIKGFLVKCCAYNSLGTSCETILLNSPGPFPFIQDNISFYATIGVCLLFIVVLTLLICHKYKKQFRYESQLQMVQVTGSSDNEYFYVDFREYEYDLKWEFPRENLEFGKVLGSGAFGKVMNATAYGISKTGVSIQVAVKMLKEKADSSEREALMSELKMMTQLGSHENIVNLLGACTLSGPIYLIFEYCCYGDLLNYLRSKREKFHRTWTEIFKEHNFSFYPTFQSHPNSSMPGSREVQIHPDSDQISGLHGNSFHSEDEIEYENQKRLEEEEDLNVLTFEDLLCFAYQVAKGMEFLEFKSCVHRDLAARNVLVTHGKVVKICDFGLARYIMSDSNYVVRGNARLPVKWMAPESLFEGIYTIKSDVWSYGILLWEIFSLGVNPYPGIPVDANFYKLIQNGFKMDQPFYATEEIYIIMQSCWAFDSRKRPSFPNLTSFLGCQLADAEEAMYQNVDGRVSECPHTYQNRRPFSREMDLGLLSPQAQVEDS

[9] = biological target: Non-receptor tyrosine-protein kinase TYK2 (Homo sapiens) (UniProt P29597); conditions: at 1 µM;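 further: values are mean percent inhibition of TYK2 kinase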
Chain of Non-receptor tyrosine-protein kinase TYK2 (Homo sapiens) (P29597 whole entry): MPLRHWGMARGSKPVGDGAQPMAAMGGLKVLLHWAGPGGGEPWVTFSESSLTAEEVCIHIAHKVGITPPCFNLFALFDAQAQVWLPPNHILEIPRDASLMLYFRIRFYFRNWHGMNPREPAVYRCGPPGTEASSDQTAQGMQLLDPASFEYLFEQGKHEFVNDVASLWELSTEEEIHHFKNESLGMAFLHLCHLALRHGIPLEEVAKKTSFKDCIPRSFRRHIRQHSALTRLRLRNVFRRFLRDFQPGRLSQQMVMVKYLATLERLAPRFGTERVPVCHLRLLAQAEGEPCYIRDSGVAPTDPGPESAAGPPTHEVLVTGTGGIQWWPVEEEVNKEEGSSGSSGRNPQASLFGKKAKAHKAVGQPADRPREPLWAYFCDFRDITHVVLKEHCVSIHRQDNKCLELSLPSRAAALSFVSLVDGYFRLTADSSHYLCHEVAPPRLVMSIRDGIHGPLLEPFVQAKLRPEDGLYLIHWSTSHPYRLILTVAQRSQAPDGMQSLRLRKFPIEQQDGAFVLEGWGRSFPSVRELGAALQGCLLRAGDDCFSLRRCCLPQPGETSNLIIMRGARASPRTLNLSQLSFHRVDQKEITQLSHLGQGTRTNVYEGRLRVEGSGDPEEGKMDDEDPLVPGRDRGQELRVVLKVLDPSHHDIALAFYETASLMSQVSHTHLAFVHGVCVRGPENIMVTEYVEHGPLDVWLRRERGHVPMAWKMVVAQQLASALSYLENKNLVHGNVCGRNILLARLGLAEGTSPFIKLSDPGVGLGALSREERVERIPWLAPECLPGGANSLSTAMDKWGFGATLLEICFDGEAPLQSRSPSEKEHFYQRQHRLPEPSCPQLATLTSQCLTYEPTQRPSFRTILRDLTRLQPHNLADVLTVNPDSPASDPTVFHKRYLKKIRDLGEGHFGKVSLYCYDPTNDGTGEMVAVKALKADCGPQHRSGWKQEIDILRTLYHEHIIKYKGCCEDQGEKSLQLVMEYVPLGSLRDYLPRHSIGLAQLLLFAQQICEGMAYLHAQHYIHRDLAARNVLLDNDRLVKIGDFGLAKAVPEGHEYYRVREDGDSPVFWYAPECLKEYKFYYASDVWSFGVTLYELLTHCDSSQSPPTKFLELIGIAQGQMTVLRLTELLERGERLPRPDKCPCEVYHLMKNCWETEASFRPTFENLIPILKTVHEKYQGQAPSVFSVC

[10] = biological target: T2, Tyrosine-protein kinase receptor TYRO3 (Homo sapiens) (UniProt Q06418); conditions: at 0.1 µM;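 further: reported percentages are averaged inhibition values of TYRO3 kinase activity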
T2 sequence (whole entry): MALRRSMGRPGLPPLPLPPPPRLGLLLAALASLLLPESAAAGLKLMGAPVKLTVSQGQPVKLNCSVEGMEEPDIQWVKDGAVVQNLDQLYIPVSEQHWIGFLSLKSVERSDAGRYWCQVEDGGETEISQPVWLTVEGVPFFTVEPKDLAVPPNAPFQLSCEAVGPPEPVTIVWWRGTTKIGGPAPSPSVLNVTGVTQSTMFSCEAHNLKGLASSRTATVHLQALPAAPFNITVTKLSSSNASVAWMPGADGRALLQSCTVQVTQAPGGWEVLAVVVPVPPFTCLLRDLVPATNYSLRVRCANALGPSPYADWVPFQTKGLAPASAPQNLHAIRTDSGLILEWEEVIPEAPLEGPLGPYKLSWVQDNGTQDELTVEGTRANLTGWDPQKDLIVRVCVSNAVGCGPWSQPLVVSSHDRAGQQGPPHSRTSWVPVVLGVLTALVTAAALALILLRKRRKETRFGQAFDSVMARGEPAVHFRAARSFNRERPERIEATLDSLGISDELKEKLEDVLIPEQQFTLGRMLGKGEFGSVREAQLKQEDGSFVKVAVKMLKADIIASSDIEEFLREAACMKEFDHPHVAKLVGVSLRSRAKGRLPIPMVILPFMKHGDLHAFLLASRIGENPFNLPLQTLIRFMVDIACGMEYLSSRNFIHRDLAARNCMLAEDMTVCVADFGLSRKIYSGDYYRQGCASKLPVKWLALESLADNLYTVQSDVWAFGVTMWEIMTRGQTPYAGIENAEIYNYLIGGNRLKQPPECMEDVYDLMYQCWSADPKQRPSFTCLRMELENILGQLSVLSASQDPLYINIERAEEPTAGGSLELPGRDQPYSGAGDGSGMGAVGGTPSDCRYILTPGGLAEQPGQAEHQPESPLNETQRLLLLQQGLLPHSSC

Chain of Tyrosine-protein kinase Fgr (Homo sapiens) (P09769 2-529 limits assumed): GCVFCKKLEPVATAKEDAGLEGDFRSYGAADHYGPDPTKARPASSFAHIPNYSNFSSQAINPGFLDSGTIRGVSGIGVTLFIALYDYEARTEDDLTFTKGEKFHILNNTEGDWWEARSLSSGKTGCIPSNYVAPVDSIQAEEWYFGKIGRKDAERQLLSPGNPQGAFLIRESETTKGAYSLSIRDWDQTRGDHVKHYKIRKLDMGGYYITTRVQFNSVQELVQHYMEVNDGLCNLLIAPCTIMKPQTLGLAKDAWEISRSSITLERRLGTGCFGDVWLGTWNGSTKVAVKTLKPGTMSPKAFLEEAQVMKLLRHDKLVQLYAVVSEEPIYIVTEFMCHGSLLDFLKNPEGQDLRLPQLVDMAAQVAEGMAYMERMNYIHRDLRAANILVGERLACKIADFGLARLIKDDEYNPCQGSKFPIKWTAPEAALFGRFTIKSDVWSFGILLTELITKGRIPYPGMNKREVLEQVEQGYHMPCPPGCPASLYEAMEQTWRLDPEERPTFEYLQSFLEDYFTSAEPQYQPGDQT
Chain of Fibroblast growth factor receptor 4 (Homo sapiens) (P22455 22-802 limits assumed): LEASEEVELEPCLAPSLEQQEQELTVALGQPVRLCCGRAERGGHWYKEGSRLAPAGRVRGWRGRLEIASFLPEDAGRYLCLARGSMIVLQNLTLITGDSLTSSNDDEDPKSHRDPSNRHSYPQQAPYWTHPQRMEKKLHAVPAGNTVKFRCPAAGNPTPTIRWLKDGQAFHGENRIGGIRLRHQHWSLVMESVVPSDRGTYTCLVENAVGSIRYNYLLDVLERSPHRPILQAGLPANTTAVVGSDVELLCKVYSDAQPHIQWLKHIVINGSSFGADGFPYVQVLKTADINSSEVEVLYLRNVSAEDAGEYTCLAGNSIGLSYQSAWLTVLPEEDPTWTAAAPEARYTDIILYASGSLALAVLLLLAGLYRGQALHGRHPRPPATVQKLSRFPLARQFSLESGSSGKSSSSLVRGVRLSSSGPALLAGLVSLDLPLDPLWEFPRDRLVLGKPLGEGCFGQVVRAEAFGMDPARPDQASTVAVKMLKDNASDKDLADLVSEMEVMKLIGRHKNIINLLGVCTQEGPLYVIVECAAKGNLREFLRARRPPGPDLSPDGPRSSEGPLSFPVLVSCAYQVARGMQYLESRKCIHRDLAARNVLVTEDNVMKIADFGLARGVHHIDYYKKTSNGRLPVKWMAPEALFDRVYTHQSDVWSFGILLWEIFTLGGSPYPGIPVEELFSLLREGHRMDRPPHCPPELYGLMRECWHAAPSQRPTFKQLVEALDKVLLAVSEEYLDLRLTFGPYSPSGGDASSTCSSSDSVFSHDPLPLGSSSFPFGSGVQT

| SMILES | inhibition [1] [%] | inhibition [2] [%] | inhibition [3] [%] | inhibition [4] [%] | inhibition [5] [%] | inhibition [6] [%] | inhibition [7] [%] | inhibition [8] [%] | inhibition [9] [%] | inhibition [10] [%] |
| --- | --- | --- | --- | --- | --- | --- | --- | --- | --- | --- |
| COC(=O)c1ccc2c(c1)C(=Cc1cc(Br)c(O)c(Br)c1)C(=O)N2 | 3.36 | 0.15 | 9.32 | 2.43 | 2.64 | 5.48 | 7.6 | -0.04 | 51.5 | 2.46 |
| COc1ccc2ncnc(Nc3ccc(OCc4ccccc4)cc3)c2c1 | 2.59 | 3.7 | 15.4 | 0.14 | 1.06 | 0.29 | 2.85 | 1.85 | -1 | 1.22 |
| O=C1Nc2ccc(-c3cccnc3)cc2C1=Cc1cc(Br)c(O)c(Br)c1 | 3.07 | 1.1 | 7.55 | 2.53 | 2.06 | 1.83 | 7.91 | 11.8 | 6.13 | 3.07 |
| COc1cccc(-n2nc(C)c3c(N/N=C(\C)c4ccncc4)ncnc32)c1 | -0.8 | 1.55 | 4.36 | -0.52 | -0.07 | 0.32 | -1.96 | -4.92 | -0.79 | 1.37 |
| COc1cc2ncnc(Nc3ccc(C)c(O)c3)c2cc1OC | 4.07 | 15.3 | 46.2 | 74.6 | 93.2 | 0.71 | 3.03 | -2.6 | -3.35 | 6.68 |
| Cc1nc(-c2ccccc2)n2nc(NCCCN3CCOCC3)ncc12 | 3.35 | 2.33 | 4.11 | 2.94 | -1.07 | 2.39 | 4.33 | -0.33 | 0.82 | 0.92 |
| Oc1cccc(-c2nc(-c3ccccc3)[nH]c2-c2ccncc2)c1 | 1.85 | 5.71 | 19.5 | 10.6 | 43.8 | 5.28 | 19.5 | 0.36 | -1.42 | 3.99 |
| CC(C)c1ccc(Nc2nccc(-c3cnn4ncccc34)n2)cc1 | 3.28 | 3.66 | 7.87 | 3.33 | 10.9 | 16.1 | 61.1 | 1.27 | -0.13 | 2.38 |
| Nc1nccc(-c2c(-c3ccc(F)cc3)ncn2CCCN2CCOCC2)n1 | -1.03 | 2.89 | 3.22 | 0.15 | -0.18 | -0.59 | 3.31 | -5.08 | -1.83 | 3.82 |
| CN1CCN(C(=O)c2ccc(NC(=O)Nc3ccc(N(C)c4ccnc(Nc5ccc(CS(C)(=O)=O)cc5)n4)cc3)cc2)CC1 | 3.43 | 5.31 | 26.3 | 21.4 | 43.5 | 64.7 | 83.9 | 0.6 | 21.6 | 2.23 |
| CN(c1ccc(NC(=O)Nc2ccc(OC(F)(F)F)cc2)cc1)c1ccnc(Nc2cccc(S(N)(=O)=O)c2)n1 | 2.57 | 13.8 | 57.2 | 44.4 | 96.1 | 28.6 | 87.4 | 2.56 | -2.45 | 3.15 |
| NS(=O)(=O)c1ccc(-c2cc3ccncc3cc2OCc2ccccc2)cc1 | 4.68 | 5.99 | 4.64 | 0.22 | 2.57 | 2.19 | 2.5 | -4.03 | -0.94 | 3.82 |
| CCS(=O)(=O)c1ccc(OC)c(Nc2nccc(N(C)c3ccc4c(C)n[nH]c4c3)n2)c1 | 11.3 | 23.1 | 61.6 | 60.8 | 91.2 | 6.38 | 6.74 | -7.67 | -2.86 | 1.44 |
| NS(=O)(=O)c1ccc(N/N=C2\C(=O)Nc3ccc(Cl)cc32)cc1 | 0.91 | 4.13 | 7.63 | 2.91 | 8.28 | 16.4 | 66.7 | -0.18 | 0.36 | 3.25 |
| OCc1ccc(-c2nc(-c3ccccn3)c(-c3ccc4c(c3)OCO4)[nH]2)cc1 | 4.36 | 3.43 | 8.26 | 0.94 | 2.09 | 3.25 | 5.93 | 0.22 | -3.23 | 3.25 |
| c1ccc(Cc2nc3ccc(Nc4ncnc5ccccc45)cc3[nH]2)cc1 | -0.04 | 5.51 | 18.2 | 0.86 | 4.39 | 0.83 | 3.55 | 4.82 | -0.14 | 1.48 |
| NS(=O)(=O)c1cccc(-c2cc3ccncc3cc2OCc2ccccc2)c1 | 3.21 | 1.58 | 7.39 | 1.89 | 3.8 | 4.34 | 2.96 | 1.09 | -5.35 | 2.68 |

| SMILES | inhibition [1] [%] | inhibition [2] [%] | inhibition [3] [%] | inhibition [4] [%] | inhibition [5] [%] | inhibition [6] [%] | inhibition [7] [%] | inhibition [8] [%] | inhibition [9] [%] | inhibition [10] [%] |
| --- | --- | --- | --- | --- | --- | --- | --- | --- | --- | --- |
| CCn1c(-c2nonc2N)nc2ccc(F)cc21 | 2.77 | 4.5 | 1.73 | 3.79 | 2.76 | 2.66 | 2.44 | -1.29 | -4.18 | 3.03 |
| ON=C1CCc2cc(-c3nc(C4CCNCC4)[nH]c3-c3ccncc3)ccc21 | 1.91 | -1.48 | 2.99 | 0.48 | 0.61 | -2.95 | 0.24 | -4.99 | -0.2 | 0.16 |
| CC(C)c1ccc2c(c1)NC(=O)/C2=N/Nc1ccc(S(N)(=O)=O)cc1 | -0.36 | 2.93 | 15.5 | 1.02 | 2.87 | 4.65 | 43.7 | -2.45 | 1.48 | -0.25 |
| Cc1ccc2c(-c3ccnc(Nc4cccc(C(F)(F)F)c4)n3)c(-c3ccccc3)nn2n1 | 0.17 | 36.8 | 71 | 2.37 | 21.2 | 1.89 | 10.2 | 3.67 | -1.51 | 2.7 |
| O=C(Nc1ccc(Oc2ccc3[nH]c(NC(=O)c4ccco4)nc3c2)cc1)Nc1cc(C(F)(F)F)ccc1F | -2.3 | 1.62 | 9.51 | 23.6 | 78.8 | 15 | 70.7 | 1.75 | -3.76 | 5.34 |
| Cc1ccc(NC(=O)CC2CC2)cc1-c1ccc(C(=O)NCC2CC2)cc1 | 1.67 | 7.45 | 6.65 | -0.36 | 1.74 | 1.93 | 3.21 | -2.84 | -2.78 | 2.48 |
| COc1cc(/C=N/Nc2ncnc3c2cnn3C(C)C)ccc1O | 1.4 | 9.02 | 40.4 | -0.74 | 3.88 | 2.52 | 22.7 | -2.61 | 4.77 | 4.41 |
| Cc1ccc2c(-c3ccnc(Nc4ccc5c(c4)OCCO5)n3)c(-c3ccc(C(F)(F)F)cc3)nn2n1 | 2.08 | 4.97 | 18.4 | -1.27 | -0.4 | 2.13 | 0.3 | -5.65 | 0.31 | -0.13 |
| COc1cccc(-n2ncc3c(N/N=C/c4ccc(C)cc4)ncnc32)c1 | 1.93 | 3.81 | 18.9 | -0.93 | 0.15 | 0.84 | 5.84 | 2.71 | -1.47 | 1.83 |
| NC(=O)c1cccc(Nc2nccc(Nc3cccc(F)c3)n2)c1 | 1.79 | 5.52 | 30 | 1.29 | 16.4 | 3.08 | 16.5 | 1.55 | 32.4 | 10.5 |
| COc1cc2ncn(-c3cc(OCc4ccccc4S(C)(=O)=O)c(C#N)s3)c2cc1OC | 1.47 | 15.2 | 59.6 | 3.31 | 15.7 | 3.03 | 11.6 | 5.25 | 1.09 | 4.94 |
| Nc1nccc(-c2c(-c3ccc(F)cc3)nn3cc(C(F)(F)F)ccc23)n1 | 0.14 | 2.64 | 4.08 | -2.26 | 0.63 | 2.41 | -0.04 | -7.47 | -2.71 | 0.03 |
| C[C@@H](Oc1cc(-n2cnc3ccc(OC[C@@H](O)CO)cc32)sc1C(N)=O)c1ccccc1Cl | 0.23 | 0.03 | 4.04 | -1.57 | -1.26 | 0.49 | 5.21 | -3.1 | 2.03 | -0.16 |
| NC(=O)c1sc(-n2cnc3ccccc32)cc1OCc1ccccc1Br | 0.92 | 1.44 | 6.14 | -0.01 | 4.57 | 2.74 | 1 | -6.76 | -4.77 | 1.17 |
| COC(=O)c1cncc(/C=C/c2c(C)cc(O)cc2C)c1 | 0.95 | 5.81 | 20.9 | 0.94 | 0.15 | 2.01 | 3.02 | -1.65 | -3.53 | 3.21 |
| Cc1ccc2c(c1)/C(=N/Nc1ccc(S(N)(=O)=O)cc1)C(=O)N2 | -0.45 | -0.72 | 9.99 | 0.83 | 7.86 | 13.6 | 61.7 | -0.36 | 1.67 | -0.02 |
| NS(=O)(=O)c1ccc(NC=C2C(=O)Nc3ccc4ncsc4c32)cc1 | 11.5 | 6.25 | 36.2 | 19.3 | 67.6 | 47.7 | 85.4 | 59.9 | 63.6 | 8.88 |
